Laboratory results published in PubChem BioAssay (NCI).
The panel holds about 83,000 compounds, 20% with a hit somewhere; the sample as a whole holds those more often.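 Testing used 96-well plates and a 48-hour single-concentration exposure. Example: -40 means 40% of the starting cells died.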

What was measured:
Experiment in all cases: NCI-60 one-dose screen, 48 h (100 = growth as untreated, 0 = no growth, -100 = all killed)
Conditions in all cases: 10 µM unless noted; active = growth percent below 10; inactive = the rest
NCI-H23 lung = system: NCI-H23 lung
NCI-H226 lung = system: NCI-H226 lung
NCI-H322M lung = system: NCI-H322M lung
HOP-62 NSCLC = system: HOP-62 NSCLC
NCI-H460 lung = system: NCI-H460 lung
HOP-92 NSCLC = system: HOP-92 NSCLC
NCI-H522 lung = system: NCI-H522 lung
A549/ATCC NSCLC = system: A549/ATCC NSCLC
786-0 renal = system: 786-0 renal
COLO 205 colon = system: COLO 205 colon
DU-145 prostate = system: DU-145 prostate
K-562 leukemia = system: K-562 leukemia
MALME-3M melanoma = system: MALME-3M melanoma
MDA-MB-231 breast = system: MDA-MB-231 breast
RXF 393 renal = system: RXF 393 renal
SF-268 CNS = system: SF-268 CNS
SF-295 CNS = system: SF-295 CNS
SF-539 CNS = system: SF-539 CNS
UACC-257 melanoma = system: UACC-257 melanoma
M14 melanoma = system: M14 melanoma

Measured: growth

CCCCNC(=O)c1ccc(OCC)cc1
inactive: NCI-H23 lung 101% | NCI-H226 lung 96% | NCI-H322M lung 102% | HOP-62 NSCLC 101% | NCI-H460 lung 103% | HOP-92 NSCLC 93.1% | NCI-H522 lung 95.6% | A549/ATCC NSCLC 98.6% | 786-0 renal 98.3% | COLO 205 colon 106% | DU-145 prostate 108% | K-562 leukemia 112% | MALME-3M melanoma 101% | MDA-MB-231 breast 108% | RXF 393 renal 109% | SF-268 CNS 106% | SF-295 CNS 106% | SF-539 CNS 104% | UACC-257 melanoma 102% | M14 melanoma 99.7%

Cc1cccc(-[n+]2noc(N)n2)c1
inactive: NCI-H23 lung 85.5% | NCI-H226 lung 80.8% | NCI-H322M lung 87.7% | HOP-62 NSCLC 87.3% | NCI-H460 lung 80.9% | HOP-92 NSCLC 65% | NCI-H522 lung 50.9% | A549/ATCC NSCLC 102% | 786-0 renal 93.8% | COLO 205 colon 95.7% | DU-145 prostate 75.4% | K-562 leukemia 20.2% | MALME-3M melanoma 86.4% | MDA-MB-231 breast 53.7% | RXF 393 renal 99.1% | SF-268 CNS 81.9% | SF-295 CNS 84.5% | SF-539 CNS 91.6% | UACC-257 melanoma 95.2% | M14 melanoma 88.4%

O=C(O)Cc1cccc2ccccc12
inactive: NCI-H23 lung 121% | NCI-H226 lung 117% | NCI-H322M lung 105% | HOP-62 NSCLC 106% | NCI-H460 lung 109% | HOP-92 NSCLC 103% | NCI-H522 lung 95.7% | A549/ATCC NSCLC 99.8% | 786-0 renal 111% | COLO 205 colon 113% | DU-145 prostate 115% | K-562 leukemia 96.4% | MALME-3M melanoma 116% | MDA-MB-231 breast 123% | RXF 393 renal 117% | SF-268 CNS 109% | SF-295 CNS 110% | SF-539 CNS 108% | UACC-257 melanoma 90.4% | M14 melanoma 103%

Cc1ccc(C)c(CCO)c1
inactive: NCI-H23 lung 117% | NCI-H226 lung 91.8% | NCI-H322M lung 108% | HOP-62 NSCLC 92.4% | NCI-H460 lung 105% | HOP-92 NSCLC 68.3% | NCI-H522 lung 97.8% | A549/ATCC NSCLC 92.6% | 786-0 renal 97.2% | COLO 205 colon 105% | DU-145 prostate 93% | K-562 leukemia 116% | MALME-3M melanoma 106% | MDA-MB-231 breast 92.6% | RXF 393 renal 103% | SF-268 CNS 96.1% | SF-295 CNS 102% | SF-539 CNS 97.2% | UACC-257 melanoma 94.8% | M14 melanoma 108%

CN1CCN(C(=S)S)CC1
inactive: NCI-H23 lung 104% | NCI-H226 lung 109% | NCI-H322M lung 129% | HOP-62 NSCLC 108% | NCI-H460 lung 116% | HOP-92 NSCLC 104% | NCI-H522 lung 94.5% | A549/ATCC NSCLC 94% | 786-0 renal 105% | COLO 205 colon 80.9% | DU-145 prostate 102% | K-562 leukemia 73.5% | MALME-3M melanoma 143% | MDA-MB-231 breast 106% | RXF 393 renal 130% | SF-268 CNS 102% | SF-295 CNS 127% | SF-539 CNS 104% | UACC-257 melanoma 105% | M14 melanoma 105%

NCCCN1CCCC1=O
inactive: NCI-H23 lung 101% | NCI-H226 lung 109% | NCI-H322M lung 96.9% | HOP-62 NSCLC 112% | NCI-H460 lung 113% | HOP-92 NSCLC 105% | NCI-H522 lung 92.6% | A549/ATCC NSCLC 91% | 786-0 renal 105% | COLO 205 colon 111% | DU-145 prostate 114% | K-562 leukemia 114% | MALME-3M melanoma 99.1% | MDA-MB-231 breast 108% | RXF 393 renal 122% | SF-268 CNS 113% | SF-295 CNS 111% | SF-539 CNS 109% | UACC-257 melanoma 97.3% | M14 melanoma 113%

NC(=O)N1CCOCC1
inactive: NCI-H23 lung 106% | NCI-H226 lung 100% | NCI-H322M lung 106% | HOP-62 NSCLC 95.4% | NCI-H460 lung 108% | HOP-92 NSCLC 72.9% | NCI-H522 lung 94.2% | A549/ATCC NSCLC 106% | 786-0 renal 108% | COLO 205 colon 113% | DU-145 prostate 123% | K-562 leukemia 96.6% | MALME-3M melanoma 111% | MDA-MB-231 breast 128% | RXF 393 renal 117% | SF-268 CNS 109% | SF-295 CNS 115% | SF-539 CNS 117% | UACC-257 melanoma 119% | M14 melanoma 108%

CCOC(=O)/C(C)=C\c1ccc(OC)c(OC)c1
inactive: NCI-H23 lung 98.1% | NCI-H226 lung 100% | NCI-H322M lung 101% | HOP-62 NSCLC 105% | NCI-H460 lung 102% | HOP-92 NSCLC 93.6% | NCI-H522 lung 107% | A549/ATCC NSCLC 101% | 786-0 renal 95.5% | COLO 205 colon 105% | DU-145 prostate 99.5% | K-562 leukemia 87% | MALME-3M melanoma 112% | MDA-MB-231 breast 102% | RXF 393 renal 112% | SF-268 CNS 98.3% | SF-295 CNS 100% | SF-539 CNS 101% | UACC-257 melanoma 108% | M14 melanoma 105%
